Assay results as given in PubChem BioAssay (NCI).
The panel holds about 83,000 compounds, 20% with a hit somewhere; the sample as a whole holds those more often.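 96-well plates, one dose, 48 hours. Percent growth reported; active if below 10.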 A number with no mark means an inactive call. Activity calls are given as the source filed them.

The molecules below were run on UO-31 renal (assay: NCI-60 one-dose screen, 48 h (100 = growth as untreated, 0 = no growth, -100 = all killed)). Settings: 10 µM unless noted.

For `NC(=O)N1CCOCC1`, which growth is on record?
Its growth is 79.8%.

`N#Cc1ccc(OC(=O)Nc2c(Cl)cc(Cl)cc2Cl)cc1` was tested. Which growth did it give?
The growth was 83.1%.

With `CCOC(=O)/C(C)=C\c1ccc(OC)c(OC)c1` as the molecule, how does the growth read?
Its growth is 95.1%.

How did the growth turn out when `O=S(Cc1ccccc1)/C(=C/NC(=S)Nc1ccccc1)c1ccccc1` (centres undefined) was run?
The growth was 81.7%.

With `C/C(=N\O)c1ccccn1` as the molecule, how does the growth read?
Its growth is 88.1%.

`CC(C)NC(=O)OCc1c(COC(=O)NC(C)C)c(-c2ccc(Cl)cc2)n2c1CCC2` was tested. Which growth did it give?
The growth was 50.6%.

Which growth does the source give for `CC(=O)NNC(=S)/N=C\C(C(=O)c1ccccc1)=C(/O)c1ccccc1` here?
The growth was 79.8%.

For `C=CCS(C)(=O)=O`, which growth is on record?
The growth was 90.3%.

How did the growth turn out when `O=C(NCc1ccccc1)c1cccc([N+](=O)[O-])c1` was run?
Its growth is 70.1%.

With `c1ccc(-c2ccc3ccccc3c2)cc1` as the molecule, how does the growth read?
The growth was 85.2%.

Which growth does the source give for `Cc1ccccc1NC(=O)Oc1ccc(Cl)cc1C(=O)c1ccccc1` here?
The growth was 49.1%.

For `CCC(C)c1c(N)n(S(=O)(=O)c2ccc(C)cc2)oc1=O` (centres undefined), which growth is on record?
The growth was 89.5%.

Which growth does the source give for `O=Cc1c(O)c2ccccc2[nH]c1=O` here?
The growth was 81.6%.

With `COC(=O)c1ccccc1C(=O)c1c(C)cc(C)cc1C` as the molecule, how does the growth read?
The growth was 92.9%.

With `N=C(N)c1nn(C2OC(CO)C(O)C2O)c2nc[nH]c(=O)c12` (centres undefined) as the molecule, how does the growth read?
Its growth is 13.1%.

Which growth does the source give for `COc1cccc(C(=O)O)c1OC` here?
Its growth is 86.5%.

For `O=C(O)c1cc(I)ccc1O`, which growth is on record?
Its growth is 90.7%.

Which growth does the source give for `CC(=O)NNC(=S)N/C=C/c1c(C)ccc([N+](=O)[O-])c1[N+](=O)[O-]` here?
The growth was 92%.

How did the growth turn out when `NNc1ncnc2c1ncn2C1OC(CO)C(O)C1O` (centres undefined) was run?
The growth was 38.1%.

For `C=CCNC(=S)N/C=C(/C(=O)c1ccccc1)c1ccccc1`, which growth is on record?
Its growth is 95.3%.

Which growth does the source give for `Cc1ccc(C2CCCCC2)cc1Br` here?
Its growth is 83.2%.

How did the growth turn out when `OCCc1ccc(Cl)cc1` was run?
The growth was 90.5%.

How did the growth turn out when `C/C(O)=C(/C=N/C(=S)Nc1ccccc1)C(=O)Nc1ccccc1C` was run?
Its growth is 89.7%.

Which growth does the source give for `CC1(C)OC(=O)CC1=O` here?
Its growth is 92.9%.

How did the growth turn out when `CN(C)CCOC(=O)Nc1ccc(Cc2ccc(NC(=O)OCCN(C)C)cc2)cc1` was run?
Its growth is 68.6% [100 µM].

For `O=c1nc(Nc2cccc(Cl)c2)oc2cc(Cl)oc(=O)c12`, which growth is on record?
Its growth is 47.9%.

`OCCNc1ccccc1` was tested. Which growth did it give?
The growth was 90.9%.

`O=C(Oc1ccccc1Cl)c1ccc(Cl)cc1Cl` was tested. Which growth did it give?
The growth was 85.4%.

Which growth does the source give for `COc1cc(OC)c2cc(C(=O)c3ccc(C#N)cc3)c(=O)oc2c1` here?
Its growth is 84.7%.

For `CC(C)C1CCC(C)C(O)C1` (centres undefined), which growth is on record?
Its growth is 89.3%.

For `O=C(NC1CCCCC1)c1ccc(Cl)cc1`, which growth is on record?
The growth was 94.7%.

With `O=C1C=Cc2ccccc2/C1=C/c1[nH]c(=O)[nH]c1O` as the molecule, how does the growth read?
The growth was 52.5%.

For `NC(CO)(CO)c1ccccc1`, which growth is on record?
Its growth is 88.6%.

For `Nc1cc(N)ncn1`, which growth is on record?
The growth was 94%.

`S=C(Sc1ccc(Cl)cc1)Sc1ccc(Cl)cc1` was tested. Which growth did it give?
Its growth is -59.8% (active).

For `CCOc1ccc(C(=O)O)cc1`, which growth is on record?
Its growth is 102%.

With `COc1cccc(C(=O)NNC(=O)c2cccc3ccccc23)c1` as the molecule, how does the growth read?
Its growth is 97%.

Each molecule was assayed on TK-10 renal in the same assay as above. Settings: 10 µM unless noted.

How did the growth turn out when `NC(=O)N1CCOCC1` was run?
Its growth is 92.4%.

With `N#Cc1ccc(OC(=O)Nc2c(Cl)cc(Cl)cc2Cl)cc1` as the molecule, how does the growth read?
The growth was 104%.

`CCOC(=O)/C(C)=C\c1ccc(OC)c(OC)c1` was tested. Which growth did it give?
Its growth is 104%.

With `O=S(Cc1ccccc1)/C(=C/NC(=S)Nc1ccccc1)c1ccccc1` (centres undefined) as the molecule, how does the growth read?
The growth was 119%.

`C/C(=N\O)c1ccccn1` was tested. Which growth did it give?
Its growth is 95.8%.

With `CC(C)NC(=O)OCc1c(COC(=O)NC(C)C)c(-c2ccc(Cl)cc2)n2c1CCC2` as the molecule, how does the growth read?
The growth was 57.6%.

How did the growth turn out when `CC(=O)NNC(=S)/N=C\C(C(=O)c1ccccc1)=C(/O)c1ccccc1` was run?
Its growth is 130%.

`C=CCS(C)(=O)=O` was tested. Which growth did it give?
The growth was 96.6%.

With `O=C(NCc1ccccc1)c1cccc([N+](=O)[O-])c1` as the molecule, how does the growth read?
The growth was 99.6%.

`c1ccc(-c2ccc3ccccc3c2)cc1` was tested. Which growth did it give?
Its growth is 97.7%.

How did the growth turn out when `Cc1ccccc1NC(=O)Oc1ccc(Cl)cc1C(=O)c1ccccc1` was run?
The growth was 113%.

For `CCC(C)c1c(N)n(S(=O)(=O)c2ccc(C)cc2)oc1=O` (centres undefined), which growth is on record?
The growth was 101%.

How did the growth turn out when `O=Cc1c(O)c2ccccc2[nH]c1=O` was run?
The growth was 106%.

Which growth does the source give for `COC(=O)c1ccccc1C(=O)c1c(C)cc(C)cc1C` here?
The growth was 88.3%.

With `N=C(N)c1nn(C2OC(CO)C(O)C2O)c2nc[nH]c(=O)c12` (centres undefined) as the molecule, how does the growth read?
Its growth is -9.5% (active).

With `COc1cccc(C(=O)O)c1OC` as the molecule, how does the growth read?
The growth was 96.2%.

`O=C(O)c1cc(I)ccc1O` was tested. Which growth did it give?
The growth was 93.3%.

Which growth does the source give for `CC(=O)NNC(=S)N/C=C/c1c(C)ccc([N+](=O)[O-])c1[N+](=O)[O-]` here?
Its growth is 118%.

`NNc1ncnc2c1ncn2C1OC(CO)C(O)C1O` (centres undefined) was tested. Which growth did it give?
The growth was 52.8%.

For `C=CCNC(=S)N/C=C(/C(=O)c1ccccc1)c1ccccc1`, which growth is on record?
The growth was 107%.

With `Cc1ccc(C2CCCCC2)cc1Br` as the molecule, how does the growth read?
The growth was 98.7%.

For `OCCc1ccc(Cl)cc1`, which growth is on record?
Its growth is 94.7%.

Which growth does the source give for `C/C(O)=C(/C=N/C(=S)Nc1ccccc1)C(=O)Nc1ccccc1C` here?
The growth was 110%.

`CC1(C)OC(=O)CC1=O` was tested. Which growth did it give?
The growth was 87%.

How did the growth turn out when `CN(C)CCOC(=O)Nc1ccc(Cc2ccc(NC(=O)OCCN(C)C)cc2)cc1` was run?
The growth was 124% [100 µM].

With `O=c1nc(Nc2cccc(Cl)c2)oc2cc(Cl)oc(=O)c12` as the molecule, how does the growth read?
The growth was 98.1%.

With `OCCNc1ccccc1` as the molecule, how does the growth read?
The growth was 101%.

How did the growth turn out when `O=C(Oc1ccccc1Cl)c1ccc(Cl)cc1Cl` was run?
Its growth is 103%.

Which growth does the source give for `COc1cc(OC)c2cc(C(=O)c3ccc(C#N)cc3)c(=O)oc2c1` here?
Its growth is 97.7%.

How did the growth turn out when `CC(C)C1CCC(C)C(O)C1` (centres undefined) was run?
The growth was 99.2%.

`O=C(NC1CCCCC1)c1ccc(Cl)cc1` was tested. Which growth did it give?
The growth was 102%.

With `O=C1C=Cc2ccccc2/C1=C/c1[nH]c(=O)[nH]c1O` as the molecule, how does the growth read?
Its growth is 65.2%.

`NC(CO)(CO)c1ccccc1` was tested. Which growth did it give?
Its growth is 96.9%.

Which growth does the source give for `Nc1cc(N)ncn1` here?
The growth was 102%.

Which growth does the source give for `S=C(Sc1ccc(Cl)cc1)Sc1ccc(Cl)cc1` here?
Its growth is -36.3% (active).

How did the growth turn out when `CCOc1ccc(C(=O)O)cc1` was run?
Its growth is 99.6%.

`COc1cccc(C(=O)NNC(=O)c2cccc3ccccc23)c1` was tested. Which growth did it give?
The growth was 120%.
